Screening data deposited in PubChem by The Scripps Research Institute Molecular Screening Center.
CHO-K1 Ca antag – M1 antagonist counterscreen hit in parental CHO-K1 cells; ATP-induced calcium, Fluo-8 fluorescence; inhibition, % at 3 µM; 360,000 compounds, 0.6% hits; AID 602250;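 active means inhibition above a per-plate cutoff, the plate's mean sample inhibition plus 3 SD, cut at about 24% in these data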;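 further: 0% = DMSO plus EC80 ATP and 100% = DMSO alone without ATP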
M1 ag – human M1 muscarinic receptor agonists, primary screen, Fluo-8 calcium fluorescence, CHO-K1 cells, HTS. Muscarinic acetylcholine receptor M1 (Homo sapiens), P11229. CHO-K1 hM1, agonist mode; 0% DMSO, 100% acetylcholine EC100. activation, % at 3 µM. 360,000 compounds, 0.33% hits;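 active means activation above the run's mean compound activation plus 3 SD, cut at about 16% in these data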;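 further: peak over basal fluorescence ratio within a 140 s kinetic read after compound addition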
Target sequence (P11229 whole entry, looked up): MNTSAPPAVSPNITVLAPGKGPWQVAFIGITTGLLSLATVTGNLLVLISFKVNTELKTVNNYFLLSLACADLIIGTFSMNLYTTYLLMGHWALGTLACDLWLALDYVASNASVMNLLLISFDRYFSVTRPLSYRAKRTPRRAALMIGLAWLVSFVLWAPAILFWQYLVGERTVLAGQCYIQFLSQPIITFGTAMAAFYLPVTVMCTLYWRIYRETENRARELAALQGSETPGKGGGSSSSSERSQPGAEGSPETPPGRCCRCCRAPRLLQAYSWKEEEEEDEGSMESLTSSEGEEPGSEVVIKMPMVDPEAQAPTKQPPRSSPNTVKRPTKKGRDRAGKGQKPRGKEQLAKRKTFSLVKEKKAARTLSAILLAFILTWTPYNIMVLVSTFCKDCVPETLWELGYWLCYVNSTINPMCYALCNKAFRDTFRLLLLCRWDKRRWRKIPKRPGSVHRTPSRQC
CHRM1 PAM – human M1 muscarinic receptor positive allosteric modulators, primary screen, CHO-K1 cells, Fluo-8 calcium fluorescence, 1536-well; AID 588819, 2011; 360,000 compounds, 0.088% hits; CHO-K1 hM1, ACh EC20; 0% = ACh EC20, 100% = maximal ACh; activation, % at 3 µM; in the data active means activation above about 19%, passing the limit was not always enough
M1 antag – human M1 muscarinic receptor antagonists, primary screen, CHO-K1 cells, Fluo-8 calcium fluorescence, 1536-well; Muscarinic acetylcholine receptor M1 (Homo sapiens), P11229; CHO-K1 hM1, ACh EC80 antagonist; inhibition, % at 3 µM; 360,000 compounds, 1.3% hits; AID 588852, 2011;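 active means percent inhibition above its own plate's cutoff, namely the mean of that plate's compound wells plus 3 SD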;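 further: peak over basal fluorescence ratio during 140 s after agonist addition; 0% = ACh EC80 plus DMSO and 100% = DMSO alone without agonist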
CHO-K1 Ca PAM – nonselective calcium activators in parental CHO-K1 cells, primary screen, counter-screen for M1 PAM project, cell-based, Fluo-8 calcium fluorescence, full deck, 1536-well. ATP EC20; 0% at ATP EC20, 100% at ATP max. activation, % at 3 µM. 360,000 compounds, 0.02% hits. AID 602247, 2012;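 active means activation above the run cutoff, the mean activation of all test compounds plus 3 SD, cut at about 40% in these data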;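 further: peak over basal fluorescence ratio in a 140 s read after ATP addition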
M1 ag parental – counter-screen for M1 agonists: effect in parental CHO-K1 cells | Fluo-8 calcium fluorescence; scaled to maximal ATP response, vehicle zero | activation, % at 3 µM | 360,000 compounds, 0.48% hits; in the data active means activation above about 15%;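 further: untransfected CHO-K1 host cells lacking M1 receptor as counterscreen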
Numbers without * were called inactive; x = no result given. Sampled rows, rich in hits. Any-hit rate of the full collection: about 2.4%.

SMILES	CHO-K1 Ca antag	M1 ag	CHRM1 PAM	M1 antag	CHO-K1 Ca PAM	M1 ag parental
Cc1cc(C)cc(OCC(=O)Nc2ccncc2)c1	-6	3	-10	0	-2	6
Cn1ccnc1C1CCCCN1C(=O)c1cc(COc2ccc(F)cc2Cl)on1 (stereo not drawn)	-6	-13	-32	36*	4	2
CN(Cc1c(C(=O)N/N=C/c2ccc(O)cc2)nnn1-c1nonc1N)c1ccccc1	15	-1	4	2	-6	0
COc1ccc(NC(=O)CC(NCc2ccccn2)C(=O)O)cc1 (stereo not drawn)	3	-5	11	-2	20	18*
O=C(Nc1ccc([N+](=O)[O-])cc1)Nc1nc(-c2ccc(Cl)s2)cs1	34*	6	-10	8	-4	10
O=c1oc2ccc3ccccc3c2cc1-c1nnc(-c2ccccc2)o1	3	-5	-3	2	-3	0
O=C(Nc1ccc(OC(F)(F)F)cc1)N1CCc2nc(NCc3cccc(Oc4ccccc4)c3)ncc2C1	17	0	-26	43*	-10	10
O=C(CSc1nnc(-c2cccnc2)s1)Nc1ccnc2ccccc12	26*	-2	-14	34*	9	15
CC(=O)c1ccc(N2CCN(c3ccccc3O)CC2)c([N+](=O)[O-])c1	14	0	-25	37*	-7	19*
CCc1ccccc1-n1c(SCC(=O)N2CCCC2)nnc1-c1ccccn1	-4	-2	6	-7	14	1
Cc1csc2c(N3CCN(C(=S)Nc4ccc(F)cc4F)CC3)ncnc12	16	23*	-15	38	-8	23*
CCCCN1C(=O)C(=O)N(CC(=O)Nc2cc(S(=O)(=O)N(C)C)ccc2C)C1=O	-5	-1	0	5	4	1
O=C(NCCCO)C(=O)NCc1ccccn1	-8	-2	7	-10	7	-1
CSc1nc(-c2ccccc2)nc(C(C)C)n1	-16	-2	7	-6	6	1
CCN(CC)S(=O)(=O)c1ccc(S(=O)(=O)Nc2ccc3c(c2)oc2ccccc23)cc1	25*	-3	-6	5	-6	0
Cc1ccc(N=C2SC(C(=O)NCCc3ccccc3)CC(=O)N2C)cc1C (stereo not drawn)	-9	-7	-17	14	17	2
Fc1cccc(CNc2ncnc3cc(Cl)ccc23)c1F	23	-4	-15	23	4	15*
CCOC(=O)c1sc(=S)n(-c2ccccc2Cl)c1C	-13	-7	-27	52*	20	0
Cc1ccc(-c2nnn(CC(=O)N(CC(=O)NC3CCCCC3)c3cccc(F)c3)n2)o1	1	8	8	1	3	20*
CC12CCC(=O)N1C(C(=O)NCc1ccccc1F)CS2 (stereo not drawn)	10	0	3	0	-3	1
COc1ccc(-c2c[n+](CC(=O)OC3CC(C)CCC3C(C)C)c3n2CCC3)cc1 (stereo not drawn)	2	-6	-22	91*	7	1
Cc1cc2cc(CNC(=O)c3ccc(S(=O)(=O)N4CCOCC4)cc3)ccc2n1C	-7	-10	-31	76*	20	2
Cc1cc(N2CCCCC2)nc(NCc2ccccc2)n1	13	21*	-24	16	0	20*
O=S(=O)([O-])CCC[N+]1(CC#Cc2ccccc2)CCCCC1	-13	-3	2	-3	16	1
N#Cc1cc([N+](=O)[O-])ccc1NC(=O)COC(=O)CN1C(=O)C2CCCCC2C1=O (stereo not drawn)	6	3	-4	4	21	5
SMILES	CHO-K1 Ca antag	M1 ag	CHRM1 PAM	M1 antag	CHO-K1 Ca PAM	M1 ag parental
O=C(Cn1c(-c2ccccn2)nc2ccccc21)N/N=C/c1ccccn1	30*	0	-8	14	-14	4
CCc1nc2ccc(C(=O)NCCC(C)C)cn2c1N(C)Cc1ccc(OC)cc1	-16	-9	2	4	12	1
COC(=O)c1ccc(COC(=O)c2ccc(SC)cc2OC)cc1	11	-9	8	-4	12	20*
O=C(Nc1ccc(Cl)cc1)Nc1ccc(N2CCOCC2)cc1	-12	-1	-2	11	13	4
CN(C(=O)c1ccccc1OCc1ccc(Cl)cc1)c1ccccc1	1	-6	-23	75*	16	0
COc1cccc(NC(=O)N2CCC(NC(=O)C3CCCCC3)CC2)c1	-12	-2	28*	-1	13	0
CCN(CC)CCNC(=O)c1ccc(NC(=O)Cc2ccccc2F)cc1	3	-15	-9	4	4	0
CCN(CC)C1CCN(C(=O)c2cc(COc3ccc(F)cc3Cl)on2)C1 (stereo not drawn)	14	2	-19	70*	-21	1
O=C(Nc1nc2ccccc2s1)C1CCN(S(=O)(=O)c2cc([N+](=O)[O-])ccc2Cl)CC1	40*	-1	-17	53*	-20	9
CC1CCN(CCCCOc2ccc(C(=O)c3ccccc3)cc2)CC1	-5	-3	-24	55*	11	1
Fc1ccc(N2CCN(C(=S)NCc3ccco3)CC2)cc1	-6	-8	-8	-4	9	2
CCn1cc(C(=O)O)c(=O)c2cc(F)c(N3CCN(S(=O)(=O)c4ccc(NC(=O)OC)cc4)CC3)cc21	-9	-5	5	0	16	0
CCN(CC)c1ccc2cc(-c3nc4ccccc4[nH]3)c(=O)oc2c1	8	279*	-38	69*	-14	80*
O=C(Nc1cccc(C(=O)NC2CC2)c1)c1ccc(Cl)c(S(=O)(=O)N2CCOCC2)c1	-4	-3	-7	13	-9	3
CCC(C)c1ccccc1OCCOCCN1CCCC1 (stereo not drawn)	-12	-8	-17	18	24	3
Nc1c(N(CCC2=CCCCC2)C(=O)C2CC2)c(=O)[nH]c(=O)n1Cc1ccccc1	3	-2	5	-4	-2	0
Cc1ccsc1C1C(C#N)=C(N)N(N(C)C)C2=C1C(=O)CCC2 (stereo not drawn)	-9	-5	-1	39*	9	1
Cc1ccc(C(C(=O)NCc2ccc(F)cc2)N(CCCO)C(=O)C2COc3ccccc3O2)o1 (stereo not drawn)	18	-3	-11	9	-6	19*
Cn1c(SCC(N)=O)nnc1C1CCN(S(=O)(=O)c2ccccc2C(F)(F)F)CC1	-14	-1	-5	-6	16	1
